# Source: PubChem BioAssay
# PPC-1+TRAIL kill: compounds killing PPC-1 cancer cells with TRAIL present, primary screen, TRAIL potentiator project, ATPLite luminescence, uHTS; PPC-1 cells + TRAIL, ATPLite viability luminescence; cell killing (% activity), % at 4 µM or 5 µM; 0.41% of 220,000 active; AID 1443, 2008;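 active = cell killing above 50% in the first pass at 4 µM, then a duplicate retest at 5 µM averaging 50% or more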;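 also: plate controls were cells with TRAIL plus DMSO for no effect and medium-only wells lacking cells for full effect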
# KKLEB cytotox: cytotoxicity in KKLEB CF airway cells, primary screen, cytotoxicity control for CF NF-kB inhibitor project, cell-based, uHTS, fluorescence assay plates | activity change (cytotoxicity), % at 5 µM | AID 602141, 2011 | 0.36% of 360,000 active | KKLEB CF airway cells viability, ATPlite luminescence, overnight; hits give low values; cells stimulated with P. aeruginosa culture filtrate;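 active = corrected activity change at or below -50% at 5 µM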
# HIF-2a inh: HIF-2a reporter inhibitors, primary screen, luminescence, 786-0 RCC cells; 786-0 RCC cells HIF-2a reporter, luciferase luminescence, overnight; inhibition, % at 18.8 µM; 0.72% of 360,000 active;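 active = inhibition of the luminescence signal of 40% or more relative to plate controls, in a single-dose primary screen at 18.75 µM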
# CF NFkB inh: inhibitors of PAF-induced NF-kB signaling, primary screen, cell-based, GFP fluorescence, uHTS. 0.86% of 360,000 active. KKLEB NF-kB-GFP reporter, GFP fluorescence overnight. inhibition, % at 5 µM. AID 588850, 2011;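 active = at least 50% inhibition at 5 µM, scaled per plate between neutral and stimulator controls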;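 also: PAF is a Pseudomonas aeruginosa culture filtrate used as stimulus; plate controls were PAF-stimulated DMSO wells for no effect and unstimulated DMSO wells for full effect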
# TRAIL sens C8: viability loss with TRAIL in NB7+C8 cells, primary screen, TRAIL sensitizer project, cell-based, ATPlite luminescence; inhibition (viability loss, TRAIL sensitization), % at 10 µM; 1% of 360,000 active;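 active = compounds causing at least 50% loss of cell viability in the single-dose screen, relative to plate controls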
# iPSC survival up: enhancers of single-cell hiPSC survival, primary screen, ATPlite luminescence | 100% = ROCK inhibitor wells, 0% = DMSO | AID 602274, 2012 | survival enhancement, % at 20 µM | 0.044% of 360,000 active; in the data active = survival enhancement above about 18%;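 also: cells exposed to compounds for 16 hours before the ATP read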
# An asterisk follows results filed as active; x = no result shown. Shown are actives, neighbours in structure and some others; about 2.2% of the full set was active somewhere.
SMILES,PPC-1+TRAIL kill,KKLEB cytotox,HIF-2a inh,CF NFkB inh,TRAIL sens C8,iPSC survival up
O=C(/C(C=Nc1ccc(Br)cc1)=C(/O)c1ccco1)C(F)(F)F,60*,-32,-279,11,43,-3
O=C(COc1ccc2c3c(c(=O)oc2c1)CCCC3)NCc1ccccn1,x,7,-17,-22,-4,1
Cc1cc(C)cc(C(=O)Nc2nc3ccccc3[nH]2)c1,x,-3,-255,-10,50*,-1
COc1ccc(/C=N/NC(=O)c2ccc(CN3c4cccc5cccc(c45)S3(=O)=O)cc2)cc1,-8,9,-10,-10,-7,-1
COc1ccc(OC)c(/C=C/C(=O)c2ccc3c(c2)OCCO3)c1,x,-33,-72,-1,65*,-1
N#Cc1c(Cl)nsc1NC(=O)c1ccccc1,17,-39,-122,52*,44,-1
COc1ccc(-c2cc(C(=O)N/N=C/c3cc(OC)c(OC)cc3OC)c3ccccc3n2)cc1,x,11,2,-1,28,-1
CC1(C)CC(=O)/C(=C\c2cccc([N+](=O)[O-])c2)C(C)(C)N1,17,-12,30,21,10,36*
CNc1ccc(Br)cc(C(=O)/C=C/c2ccc(OC)cc2)c1=O,21,-4,9,-11,-11,-1
COc1ccc(-c2csc(NC(=O)c3ccccc3NS(=O)(=O)c3ccc(F)c(F)c3)n2)cc1,19,-51*,35,55*,41,-1
O=C(CSc1nc2ccccc2c(=O)n1-c1ccc(F)cc1)Nc1ccc(N2CCOCC2)cc1,5,7,7,-16,0,-2
O=C(NC1CC1)c1ccc2sc([C@@H]3O[C@H](CO)[C@H](O)[C@H](O)[C@H]3O)nc2c1,x,6,12,-13,-12,3
CCOc1ccc(N2C(N)=NC(N)=NC2(C)C)cc1,33,-2,15,-14,75*,-3
COc1cc2nc(N(C)C)nc(N)c2cc1OC,4,8,8,-48,1,0
COC(=O)C1=C(C)N(Cc2ccccc2)C(=NCC(C)C)N[C@H]1c1cccc(C(F)(F)F)c1,x,-3,-9,24,56*,-2
COc1ccc(C)cc1Nc1nc(N)c2ccccc2n1,x,2,-146,-10,-5,0
O=C(CNC(=O)c1ccc(-c2ccccc2)cc1)Nc1cccc(CO)c1,x,-18,-79,7,6,-1
COc1ccc(NC(=O)COC(=O)c2ccc(OCc3ccccc3Cl)c(OC)c2)c(OC)c1,12,-75*,-51,61*,15,1
CN(C)C(=O)C#Cc1ccccc1,14,-7,3,-3,-6,-1
CCOc1cccc2sc(N(CCCN(C)C)C(=O)c3ccc(S(=O)(=O)N4CCc5ccccc5C4)cc3)nc12,x,0,-1,4,68*,0
Cc1ccc(C(=O)Nc2ccccc2[N+](=O)[O-])cc1S(=O)(=O)N1CCOCC1,x,0,14,13,-10,-1
O=[N+]([O-])/C=C\c1ccc(N2CCCC2)c(F)c1,0,-12,46*,-21,17,-1
CC(=O)c1ccccc1NC(=O)COC(=O)CCCN1C(=O)c2cccc3cccc(c23)C1=O,23,0,16,-6,9,32*
COc1cc(C=CC(=O)OCC=Cc2ccc3c(c2)OCO3)cc(OC)c1OC,x,4,15,5,3,-1
N/C(=N\OC(=O)c1ccc(Cl)cc1[N+](=O)[O-])c1ccccn1,x,-1,-208,12,31,0
SMILES,PPC-1+TRAIL kill,KKLEB cytotox,HIF-2a inh,CF NFkB inh,TRAIL sens C8,iPSC survival up
COc1cc(/C=C2\SC(=N)N(c3ccc(F)cc3)C2=O)ccc1O,15,-40,19,62*,-9,0
[N-]=[N+]=NC1C[C@H](n2ccc(=O)[nH]c2=O)O[C@@H]1CO (some centres undefined),20,-61*,6,6,-1,0
COc1cc(OC)cc(-c2cc3ccc(OC)cc3cn2)c1,x,-55*,-267,0,83*,-6
CC(=O)Nc1ccccc1C,x,-4,13,16,4,1
COc1ccc(N/C=C/C(=O)c2ccccc2)cc1,x,-54*,-55,-18,71*,-1
O=C(O)c1ccc(/C=N/Nc2ncc(C(F)(F)F)cc2Cl)cc1,22,-2,-16,-8,4,-1
COc1cccc(C(=O)C(CCC#N)c2ccccc2)c1 (centres undefined),x,4,13,24,3,3
